Source: PubChem BioAssay
The list is not random: actives were taken first. Their share in the collection is about 4.8%.
Beta apoptosis: inhibitors of cytokine-induced beta cell apoptosis, primary screen, luminescence. protection from apoptosis, % (no concentration beside the values). INS-1E cytokine-induced death, ATP luminescence, 48 h; percent of positive-control rescue, neutral wells zero. 300,000 tested, 0.8% active. AID 435005, 2010;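 active = Every replicate reaches about 75%, or at least half do and their mean reaches it too, limit read from the data; inconclusive = At least half of replicates reach the limit but their mean does not; inactive = Under half of replicates reach the limit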;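 note: higher means more ATP so stronger rescue from cytokine killing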
Mdm2 MdmX PPI: inhibitors of human Mdm2-MdmX association, primary screen, cell-based, luminescence, split luciferase, SaOS-2, uHTS; SaOS-2 split-luciferase Mdm2/MdmX complementation; inhibition, % at 8 µM; 330,000 tested, 3% active; AID 485346, 2010;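 active = inhibition of at least 50% at 8 µM in the primary screen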
Target sequence (O15151 whole entry, looked up): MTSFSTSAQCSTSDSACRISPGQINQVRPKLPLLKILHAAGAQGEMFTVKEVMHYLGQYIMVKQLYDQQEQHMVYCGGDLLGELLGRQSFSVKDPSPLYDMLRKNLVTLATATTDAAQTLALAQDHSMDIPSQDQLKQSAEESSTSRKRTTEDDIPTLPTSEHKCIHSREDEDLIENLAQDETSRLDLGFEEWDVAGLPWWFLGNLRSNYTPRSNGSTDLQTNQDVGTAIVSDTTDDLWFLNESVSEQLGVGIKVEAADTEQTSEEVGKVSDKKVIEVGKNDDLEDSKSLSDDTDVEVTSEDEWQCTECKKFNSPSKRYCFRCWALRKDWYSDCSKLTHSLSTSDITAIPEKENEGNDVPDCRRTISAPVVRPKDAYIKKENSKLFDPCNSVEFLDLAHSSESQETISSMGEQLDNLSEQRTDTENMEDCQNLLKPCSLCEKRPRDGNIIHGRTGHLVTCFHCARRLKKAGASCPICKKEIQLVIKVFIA
Target sequence (Q00987 whole entry, looked up): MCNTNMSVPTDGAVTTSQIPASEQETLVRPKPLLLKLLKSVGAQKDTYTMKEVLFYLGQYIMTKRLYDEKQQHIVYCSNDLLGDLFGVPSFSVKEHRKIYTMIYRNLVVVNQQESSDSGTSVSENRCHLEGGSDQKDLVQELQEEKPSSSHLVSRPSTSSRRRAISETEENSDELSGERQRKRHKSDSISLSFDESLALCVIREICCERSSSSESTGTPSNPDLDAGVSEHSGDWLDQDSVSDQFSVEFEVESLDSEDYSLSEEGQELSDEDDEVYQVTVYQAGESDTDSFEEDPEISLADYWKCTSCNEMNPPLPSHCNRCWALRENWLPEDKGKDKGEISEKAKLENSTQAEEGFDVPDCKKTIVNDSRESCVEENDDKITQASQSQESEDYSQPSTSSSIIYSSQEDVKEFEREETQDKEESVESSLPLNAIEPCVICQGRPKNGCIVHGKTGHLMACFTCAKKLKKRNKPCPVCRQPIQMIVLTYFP
CSC inhib: cancer stem cell viability inhibitors, primary screen, luminescence; AID 2717, 2010; 300,000 tested, 1.1% active; cancer stem cell-like cells viability; inhibition, % at 7.5 µM; in the data active = inhibition above about 75%; inconclusive = no clear call, values can overlap the other calls; tested in HMLE shEcad cells
MPTP block: mitochondrial permeability transition pore inhibitors, primary screen, biochemical, isolated mouse mitochondria, absorbance | 360,000 tested, 1.4% active | Ca2+ swelling absorbance, 30 min | inhibition, % at 10 µM;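 active = inhibition of 50% or more, scaled per plate between neutral and stimulator controls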
Calb FLC: C. albicans growth inhibition with fluconazole, primary screen, CaCi-2 strain, Alamar Blue fluorescence. growth inhibition, % (test concentration not listed). C. albicans CaCi-2 (fluconazole-resistant clinical isolate) + fluconazole, 48 h. 300,000 tested, 0.57% active. AID 1979, 2009;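 active = growth inhibition above about 58% in most replicates, limit read from the data, passing the limit was not always enough; inconclusive = exactly half the replicates above a set limit; inactive = most replicates below a set limit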;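 note: all wells also contain fluconazole at 8 µg/ml as a sub-toxic cotreatment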
MPTP counter: fluorescence retest of MPTP screen hits in isolated mitochondria, single concentration; membrane potential, Rhodamine 123 fluorescence; shares compounds with MPTP block; inhibition, % at 10 µM; 5,000 tested, 78% active; in the data active = inhibition above about 22%
MPTP abs DR: mitochondrial permeability transition pore inhibitors, dose response, biochemical, absorbance, uHTS hits | isolated mitochondria swelling | IC50, µM | 780 tested, 58% active | shares compounds with MPTP block; in the data active = IC50 below about 20 µM
MPTP counter DR: fluorescent counter-screen in isolated mitochondria, dose response, counter-screen for MPTP inhibitor project, biochemical, fluorescence, uHTS hits | 780 tested, 49% active | shares compounds with MPTP block | IC50, µM | isolated mitochondria counterscreen, fluorescence read-out; in the data active = IC50 below about 80 µM
Of the large screens only hits and unclear results are named; the others gave an inactive call (follow-up assays come after a bar, where shown).

COc1ccc(NS(=O)(=O)c2cccc(NC(=O)c3ccc(Cl)nc3)c2)cc1	Beta apoptosis 107.0, MPTP block 100.1 | MPTP counter 94.2
O=C(Cn1c(COc2ccccc2)nc2ccccc21)Nc1cc(Cl)cc(Cl)c1	MPTP block 91.9 (no result: Beta apoptosis) | MPTP counter 93.9
O=S(=O)(c1ccc2c(c1)OCCO2)N1CCN(c2ncnc3sccc23)CC1	Beta apoptosis 81, MPTP block 103, Calb FLC inconclusive | MPTP counter 90
CCOC(=O)c1ccc(NC(=O)Cc2coc3cc4c(cc23)CCC4)cc1	MPTP block 87 | MPTP counter 92
Cc1cc(OCC(=O)Nc2ccc(CN3CCCCC3)cc2)ccc1Cl	MPTP block 63 (no result: Beta apoptosis) | MPTP counter inactive | MPTP abs DR 11 | MPTP counter DR 26
O=[N+]([O-])c1cc2c(c([N+](=O)[O-])c1)Nc1ccccc1O2	MPTP block 54.8 (no result: Beta apoptosis, Mdm2 MdmX PPI, CSC inhib, Calb FLC) | MPTP counter 60.5
Cc1ccc(NC(=O)C(C)N=C2NS(=O)(=O)c3ccccc32)cc1F (stereo not given)	MPTP block 87 | MPTP counter 88
Cn1c(=O)c2c(nc(NCCNC(=O)c3ccco3)n2Cc2ccc(Cl)cc2Cl)n(C)c1=O	none
CN(C)S(=O)(=O)c1cccc(NC(=S)Nc2cc(Cl)cc(Cl)c2)c1	MPTP block 88 | MPTP counter 93
Cc1ccccc1NC(=O)Nc1ccc(C(F)(F)F)cc1	MPTP block 80 | MPTP counter 87
CC(C)C1CC(CCNCc2ccc(N(C)C)cc2)(c2ccccc2)CCO1 (stereo not given)	none
C=CCNC(=O)/C(C#N)=C\c1cc(Cl)c(O)c(OCC)c1	none (no result: Mdm2 MdmX PPI)
O=C(CCS(=O)(=O)Cc1ccc(Cl)cc1)NCCCN1CCN(c2ccccc2F)CC1	MPTP block 57 | MPTP counter inactive | MPTP abs DR inactive | MPTP counter DR inactive
Cn1nc(C(F)(F)F)c2cc(C(=O)Nc3ccc(F)c(Cl)c3)sc21	MPTP block 89 | MPTP counter 76
C(=C\c1nc(N2CCCC2)c2ccccc2n1)/c1ccccc1	MPTP block 90 | MPTP counter 95
O=C(NC(NC(=S)N1CCOCC1)C(Cl)(Cl)Cl)c1ccc(Cl)cc1 (stereo not given)	MPTP block 67 | MPTP counter 83
Cc1ccccc1OCCC(=O)Nc1cccc(S(=O)(=O)Nc2ccccc2Cl)c1	MPTP block 77.3 | MPTP counter 75.3
Cc1ccc(S(=O)(=O)/N=C(/Nc2ccc([N+](=O)[O-])cc2)c2ccccc2)cc1	none
Cc1coc(NC(=O)CSc2nc(-c3ccc(Cl)cc3)cc(C(F)(F)F)c2C#N)n1	none
Cc1cnc(NC(=O)Cc2ccc(C)c(C)c2)s1	none
CCc1nc2ccc(C(=O)NCc3ccc(OC)cc3)cn2c1N(CCC(C)C)CCN(C)C	none (no result: Beta apoptosis, Mdm2 MdmX PPI, CSC inhib, Calb FLC)
CCCc1cc(=O)n2nc(N3CCC(C(=O)Nc4cccc(C(C)=O)c4)CC3)sc2n1	none
Cc1ccc2nc(/C(C#N)=C\c3ccc(Oc4ccc([N+](=O)[O-])cn4)cc3)[nH]c2c1	MPTP block 65.3 (no result: Mdm2 MdmX PPI, Calb FLC) | MPTP counter inactive | MPTP abs DR inactive | MPTP counter DR 10.3
Oc1c(C=C2N=c3ccccc3=N2)sc(=S)n1C1CCCCC1	MPTP block 77 | MPTP counter inactive | MPTP abs DR inactive | MPTP counter DR inactive
O=c1cc(CSc2nnnn2-c2ccccc2)nc(Nc2ccc(F)cc2)[nH]1	MPTP block 56 | MPTP counter 84
Cc1ccc(NC(=O)CCC(=O)N/N=C/c2ccc(O)cc2O)cc1	none
CC1=C(C)/C(=N\OS(=O)(=O)c2ccc(C)cc2)C=CC1=O	Beta apoptosis 106, CSC inhib 89, MPTP block 98 (no result: Mdm2 MdmX PPI, Calb FLC) | MPTP counter 104
O=C(NCc1ccco1)C(c1ccccc1)N(CC1CCCO1)C(=O)Cn1nnc2ccccc21 (stereo not given)	none
Cn1c(NCCc2ccncc2)nc2cc(-c3ccccc3)sc2c1=O	none (no result: Beta apoptosis, Mdm2 MdmX PPI, CSC inhib, Calb FLC)
O=C(Nc1ccc2c(c1)OCO2)O[C@@H]1C[C@H]2CCC(=O)N3CC[C@@H](C1)[C@@H]23	none
Cc1onc(-c2c(Cl)cccc2Cl)c1C(=O)NN1CCCCCC1	none (no result: Beta apoptosis)
CN1CCN(C(=O)c2ccc3c(c2)NC(=O)/C(=C/c2ccccc2)S3)CC1	none
Cc1cccc(NS(=O)(=O)c2ccc(C3CCCCC3)cc2)c1	CSC inhib inconclusive, MPTP block 90.2 | MPTP counter 92.8
COc1ccc(NC(=O)COC(=O)c2c3c(nc4ccccc24)CCCC3)cc1	none
CC[C@@H](NCCCn1cnc2c(SC)ncnc21)c1ccccc1	none (no result: Beta apoptosis, Mdm2 MdmX PPI, CSC inhib, Calb FLC)
COc1ccc(NC(=O)Nc2cccc([N+](=O)[O-])c2)cc1Cl	MPTP block 94 | MPTP counter 80
CCOc1cc(/C=C(/C#N)c2nc3ccccc3[nH]2)ccc1Oc1ccc([N+](=O)[O-])cn1	MPTP block 83.0 | MPTP counter 44.9
CC[C@]12c3[nH]c4cc(CCC(=O)N(C)C)ccc4c3CCN1C(=O)[C@@H](CC(=O)NC(C)(C)C)C[C@@H]2C(=O)N1CCN(C(=O)c2ccco2)CC1	none (no result: Beta apoptosis, CSC inhib, Calb FLC)
COc1cc2nc(N(CCCN(C)C)C(=O)c3ccc(S(=O)(=O)N4CCc5ccccc54)cc3)sc2cc1OC	none (no result: Beta apoptosis)
CC1(c2nnnn2-c2ccc3c(c2)OCCO3)CCC(=O)N1Cc1ccc(F)cc1 (stereo not given)	none (no result: Beta apoptosis, Mdm2 MdmX PPI, CSC inhib, Calb FLC)
CC1(C)CC(=O)C=C(c2ccc(COC(=O)C(c3ccccc3)c3ccccc3)cc2)C1=O	none (no result: Beta apoptosis, Mdm2 MdmX PPI, CSC inhib, Calb FLC)
Cc1ccc(S(=O)(=O)CNC(=S)c2cccc(Cl)c2)cc1	MPTP block 76.8 | MPTP counter 82.8
COc1ccc(Cl)cc1NC(=O)CSc1nnc(Cc2ccc(C)cc2)c(=O)[nH]1	MPTP block 63 (no result: Beta apoptosis) | MPTP counter 67
Cc1cccc(N2CC(C(=O)Nc3nnc(SCC(=O)NCC4CCCO4)s3)CC2=O)c1 (stereo not given)	none
Fc1ccc(Nc2cccc3nccnc23)cc1	none (no result: CSC inhib)
CSc1nc2ccc(NS(=O)(=O)c3ccc4c(c3)OCCO4)cc2s1	MPTP block 55 (no result: Calb FLC) | MPTP counter 101
Cc1cc(OCC(=O)Nc2cccc(S(=O)(=O)NC3=NCCCCC3)c2)ccc1Cl	MPTP block 87 | MPTP counter 86
S=C(Nc1ccc(Oc2ccccc2)cc1)Nc1cccnc1	MPTP block 71 | MPTP counter 86
Cc1ccc(C(=O)NN2C(=O)CSC2=S)cc1	none
CCN(CC(O)COCc1ccc(Cl)cc1)C1CCCCC1 (stereo not given)	none
O=C1C=C(NC(=O)Nc2ccc(Cl)c(Cl)c2)CCC1	MPTP block 91 | MPTP counter 98
Cc1cc(C)c2[nH]c(=O)c(CN(CC3CCCO3)C(=S)Nc3ccccc3)cc2c1 (stereo not given)	none
